Test results taken from PubChem BioAssay (Tox21).
Records with an inconclusive call do not appear. Entries that show only a call come without a potency. The source made the active and inactive calls. Unless noted, calls follow the shape of the dose curve; as a rule, active = well fitted curve in the direction sought with a large enough effect in the repeat runs; inconclusive = weak or mixed curves; inactive = no such curve, though single readings can be large; an effect the other way counts as inactive or inconclusive.

Assays:
[1] = qHTS assay to identify small molecule antagonists of the thyroid receptor (TR) signaling pathway - cell viability counter screen (AID 743064); details: GH3.TRE-Luc viability, CellTiter-Fluor, 24 h; series mostly up to 70.3 µM; also: nearly all actives have a fitted effect of over 50% in size; also: potency is read from the fitted curve at half-maximal effect
Method in brief: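 CellTiter-Fluor readout, 30 min at 37 °C/5% CO2, following 23.5 h incubation of GH3.TRE-Luc cells with test compound and 1 nM T3 (final).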

[2] = qHTS assay to identify small molecule antagonists of the thyroid receptor (TR) signaling pathway (AID 743065); details: GH3.TRE-Luc, T3-stimulated luciferase inhibition, 23.5 h; series mostly up to 70.3 µM; also: nearly all actives have a fitted effect of over 55% in size; also: potency is read from the fitted curve at half-maximal effect
Method in brief: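 Antagonism measured as loss of luciferase signal in GH3 cells stably carrying a TRE-luciferase reporter, co-treated with compound and T3 (1 nM final) for 23.5 h at 37 C. Viability was read in the same well by CellTiter-Fluor.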

[3] = system: thyroid hormone receptor (rat, GH3 cells); experiment: qHTS assay to identify small molecule agonists of the thyroid receptor (TR) signaling pathway (AID 743066; calls by dose curve); details: GH3.TRE-Luc cells, TR agonist luciferase, 24 h; series mostly up to 83.9 µM
[4] = qHTS assay to identify small molecule antagonists of the estrogen receptor alpha (ER-alpha) signaling pathway - cell viability counter screen (AID 743074; calls by dose curve; also: nearly all actives have a fitted effect of over 45% in size); details: ERalpha-bla HEK293 viability, CellTiter-Glo luminescence, 18 h; series mostly up to 69.4 µM
[5] = qHTS assay to identify small molecule antagonists of the estrogen receptor alpha (ER-alpha) signaling pathway using the BG1 cell line - cell viability counter screen (AID 743081); details: BG1Luc4E2 viability, CellTiter-Fluor, 22 h; series mostly up to 70.3 µM;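 also: compound given together with 17beta-estradiol as the ER stimulus; nearly all actives have a fitted effect of over 45% in size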
[6] = molecular target: Aromatase (Homo sapiens) (UniProt P11511); experiment: qHTS assay to identify aromatase inhibitors (AID 743083); details: MCF-7 aro ERE, testosterone-driven ERE luciferase, 24 h; series mostly up to 70.3 µM; also: nearly all actives have a fitted effect of over 55% in size
[7] = qHTS assay to identify aromatase inhibitors - cell viability counter screen (AID 743084); details: MCF-7 aro ERE viability, CellTiter-Fluor, 24 h; series mostly up to 70.3 µM;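 also: cells stimulated with testosterone during compound exposure; nearly all actives have a fitted effect of over 55% in size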
[8] = molecular target: Aryl hydrocarbon receptor (Homo sapiens) (UniProt P35869); experiment: qHTS assay to identify small molecule that activate the aryl hydrocarbon receptor (AhR) signaling pathway (AID 743085); details: HepG2 AhR-luc (HG2L7.5c1), luciferase, 24 h; series mostly up to 70.3 µM; also: nearly all actives have a fitted effect of over 15% in size; also: potency is read from the fitted curve at half-maximal effect;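 as to activation: HG2L7.5c1 human HepG2 liver cells with stably integrated DRE-driven firefly reporter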
Method in brief: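 Stably transfected human liver carcinoma cells (HG2L7.5c1; 20 DRE-firefly luciferase) were incubated 5 h, dosed, and kept 24 h at 37C. Agonism was scored from increased luciferase luminescence.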

[9] = qHTS assay to identify small molecule that activate the aryl hydrocarbon receptor (AhR) signaling pathway - cell viability counter screen (AID 743086); details: HepG2-AhR-luc viability, CellTiter-Fluor, 24 h; series mostly up to 70.3 µM; also: nearly all actives have a fitted effect of over 45% in size; also: potency is read from the fitted curve at half-maximal effect
Method in brief: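 Cytotoxicity counter screen: CellTiter-Fluor signal (30 min, 37 C) in 4000 HepG2 cells/well carrying the DRE-luciferase reporter, following 24 h compound exposure at 37 C.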

[10] = molecular target: Peroxisome proliferator-activated receptor gamma (Homo sapiens) (UniProt P37231); experiment: qHTS assay to identify small molecule agonists of the peroxisome proliferator-activated receptor gamma (PPARg) signaling pathway (AID 743094; active = well fitted activation curve with a large enough effect in the signal ratio in the repeat runs, not every such curve was filed as active; the % refers to the signal ratio); details: HEK293H PPARg-UAS-bla, beta-lactamase FRET ratio, 17 h; series mostly up to 57 µM
Method in brief: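 Reporter activation was scored by fluorescence of cleaved LiveBLAzer B/G substrate (1 h, room temperature) in PPARg-bla HEK293H cells previously treated 17 h at 37C with DMSO-dissolved compounds.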

[11] = molecular target: Peroxisome proliferator-activated receptor gamma (Homo sapiens) (UniProt P37231); experiment: qHTS assay to identify small molecule antagonists of the peroxisome proliferator-activated receptor gamma (PPARg) signaling pathway (AID 743191; calls by dose curve; also: nearly all actives have a fitted effect of over 30% in size; also: potency is read from the fitted curve at half-maximal effect); details: HEK293H PPARg-UAS-bla, beta-lactamase ratio, antagonist, 17 h; series mostly up to 62.6 µM
Method in brief: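 Beta-lactamase reporter under UAS control in HEK293H PPARg-bla cells; compound treatment 17 h at 37C. Read-out: fluorescence intensity after 1 h room-temperature incubation with LiveBLAzer B/G FRET substrate.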

[12] = qHTS assay for small molecule agonists of the antioxidant response element (ARE) signaling pathway - cell viability counter screen (AID 743203; calls by dose curve; also: nearly all actives have a fitted effect of over 55% in size); details: ARE-bla HepG2 viability, CellTiter-Glo luminescence, 16 h; series mostly up to 73.3 µM
Method in brief: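 Viability counter screen: stably transfected ARE-bla HepG2 line, 16 hrs compound exposure at 37C/5% CO2, ATP-based CellTiter-Glo luminescence measured in the reporter wells.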

[13] = qHTS assay for small molecule activators of the heat shock response signaling pathway - cell viability counter screen (AID 743209); details: HSE-bla HeLa viability, CellTiter-Glo luminescence, 5 h; series mostly up to 62.6 µM; also: nearly all actives have a fitted effect of over 50% in size
Method in brief: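 Viability of HSE-bla HeLa cells is measured with CellTiter-Glo in the wells already used for the reporter read. Compound exposure lasts 5 h at 37 C, and luminescence is read after 30 min at room temperature.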

[14] = qHTS assay to identify small molecule antagonists of the peroxisome proliferator-activated receptor gamma (PPARg) signaling pathway - cell viability counter screen (AID 743194); details: PPARg-bla HEK293H viability, CellTiter-Glo luminescence, 17 h, co-treated with 50 nM rosiglitazone; series mostly up to 62.6 µM; also: nearly all actives have a fitted effect of over 55% in size
Method in brief: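 Viability was measured as CellTiter-Glo luminescence in GeneBLAzer PPARg UAS-bla HEK293H cells. These cells had been exposed 17 h at 37 C to compounds together with rosiglitazone at 50 nM final, with the beta-lactamase readout taken in the same wells.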

[15] = qHTS assay for small molecule agonists of the antioxidant response element (ARE) signaling pathway (AID 743202; active = well fitted activation curve with a large enough effect in the signal ratio in the repeat runs, not every such curve was filed as active; the % refers to the signal ratio; also: potency is read from the fitted curve at half-maximal effect); details: HepG2 ARE-bla reporter, beta-lactamase FRET, 16 h; series mostly up to 73.3 µM
Method in brief: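 Beta-lactamase reporter activity, read as fluorescence intensity, reflects ARE/Nrf2 pathway induction in HepG2 cells after 16 h compound exposure at 37 C; substrate loading was 2 h at room temperature.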

[16] = qHTS assay for small molecule activators of the heat shock response signaling pathway (AID 743210; active = well fitted activation curve with a large enough effect in the signal ratio in the repeat runs, with a control signal flat, not every such curve was filed as active; the % refers to the signal ratio;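 also: HeLa cells with beta-lactamase reporter driven by heat shock elements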); details: HeLa HSE-bla reporter, beta-lactamase ratio, 5 h; series mostly up to 62.6 µM
Method in brief: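 Fluorescence from a cleaved B/G FRET substrate (2.5 h, room temp) reports HSE-driven beta-lactamase in HeLa cells treated 5 h at 37 C with DMSO-dissolved compounds.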

[17] = molecular target: Estrogen receptor (Homo sapiens) (UniProt P03372); experiment: qHTS assay to identify small molecule agonists of the estrogen receptor alpha (ER-alpha) signaling pathway (AID 743075; calls by dose curve); details: HEK293 ER-alpha-UAS-bla, beta-lactamase FRET ratio, 18 h; series mostly up to 70.1 µM
[18] = molecular target: Estrogen receptor (Homo sapiens) (UniProt P03372); experiment: qHTS assay to identify small molecule antagonists of the estrogen receptor alpha (ER-alpha) signaling pathway (AID 743069; active = well fitted curve in the direction sought with a large enough effect in the signal ratio in the repeat runs, not every such curve was filed as active; the % refers to the signal ratio); details: HEK293 ER-alpha-UAS-bla, beta-lactamase ratio, antagonist mode; series mostly up to 69.4 µM
Method in brief: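 Fluorescence intensity from a beta-lactamase FRET substrate served as the read-out. Cells: HEK293 with stably integrated ER-alpha-UAS-bla reporter. Agonist 17beta-estradiol was co-added with compounds; incubation 18 hr at 37C, substrate 2 hr at room temperature.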

[19] = molecular target: Estrogen receptor (Homo sapiens) (UniProt P03372); experiment: qHTS assay to identify small molecule agonists of the estrogen receptor alpha (ER-alpha) signaling pathway using the BG1 cell line (AID 743079); details: BG1Luc4E2 cells, ERE-luciferase agonist, 22 h; activation: at 70.3 µM (top of the series); also: nearly all actives have a fitted effect of over 20% in size
[20] = qHTS assay to identify small molecule antagonists of the estrogen receptor alpha (ER-alpha) signaling pathway using the BG1 cell line (AID 743080; calls by dose curve;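 also: BG1 cells stimulated with 17beta-estradiol alongside compound; nearly all actives have a fitted effect of over 25% in size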); details: BG1Luc4E2 ERE-luciferase antagonist mode, luminescence; series mostly up to 70.3 µM
Method in brief: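 BG1Luc4E2, endogenous ER-alpha, 4xERE-luc; 5 d charcoal-stripped FBS, phenol red free; 24 h plating; cpd + 17beta-estradiol 21.5 h, 37 C/5% CO2; CellTiter-Fluor viability 30 min, then ONE-Glo luciferase 30 min RT.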

Sequence of Peroxisome proliferator-activated receptor gamma (Homo sapiens) (P37231 whole entry, looked up): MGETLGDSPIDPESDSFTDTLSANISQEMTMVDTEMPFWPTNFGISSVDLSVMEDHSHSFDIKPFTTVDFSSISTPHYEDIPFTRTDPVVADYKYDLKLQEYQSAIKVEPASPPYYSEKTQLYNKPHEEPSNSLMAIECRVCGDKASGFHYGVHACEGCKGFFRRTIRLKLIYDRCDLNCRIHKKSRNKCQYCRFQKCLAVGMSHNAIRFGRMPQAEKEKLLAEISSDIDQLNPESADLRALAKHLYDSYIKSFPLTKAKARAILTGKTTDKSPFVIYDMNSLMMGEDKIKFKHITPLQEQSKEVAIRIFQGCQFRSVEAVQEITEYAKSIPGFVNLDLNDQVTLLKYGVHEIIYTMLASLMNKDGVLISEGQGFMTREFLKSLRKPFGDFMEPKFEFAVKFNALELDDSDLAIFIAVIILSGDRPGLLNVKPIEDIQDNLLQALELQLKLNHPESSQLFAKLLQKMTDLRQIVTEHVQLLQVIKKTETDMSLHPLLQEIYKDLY
Sequence of Aromatase (Homo sapiens) (P11511 whole entry, looked up): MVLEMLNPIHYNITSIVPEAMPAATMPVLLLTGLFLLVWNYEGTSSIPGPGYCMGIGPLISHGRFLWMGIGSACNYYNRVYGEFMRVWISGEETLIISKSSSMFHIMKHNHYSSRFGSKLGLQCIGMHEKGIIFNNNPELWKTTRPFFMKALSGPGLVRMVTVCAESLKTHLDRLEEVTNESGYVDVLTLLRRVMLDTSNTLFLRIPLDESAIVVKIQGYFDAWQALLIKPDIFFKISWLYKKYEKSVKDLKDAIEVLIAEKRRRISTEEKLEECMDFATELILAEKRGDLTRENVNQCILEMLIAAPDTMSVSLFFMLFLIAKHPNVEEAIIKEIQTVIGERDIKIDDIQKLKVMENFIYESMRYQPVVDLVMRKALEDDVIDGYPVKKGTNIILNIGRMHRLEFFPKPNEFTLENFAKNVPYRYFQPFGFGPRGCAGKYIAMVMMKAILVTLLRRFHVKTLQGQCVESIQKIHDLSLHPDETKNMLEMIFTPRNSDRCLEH
Sequence of Estrogen receptor (Homo sapiens) (P03372 whole entry, looked up): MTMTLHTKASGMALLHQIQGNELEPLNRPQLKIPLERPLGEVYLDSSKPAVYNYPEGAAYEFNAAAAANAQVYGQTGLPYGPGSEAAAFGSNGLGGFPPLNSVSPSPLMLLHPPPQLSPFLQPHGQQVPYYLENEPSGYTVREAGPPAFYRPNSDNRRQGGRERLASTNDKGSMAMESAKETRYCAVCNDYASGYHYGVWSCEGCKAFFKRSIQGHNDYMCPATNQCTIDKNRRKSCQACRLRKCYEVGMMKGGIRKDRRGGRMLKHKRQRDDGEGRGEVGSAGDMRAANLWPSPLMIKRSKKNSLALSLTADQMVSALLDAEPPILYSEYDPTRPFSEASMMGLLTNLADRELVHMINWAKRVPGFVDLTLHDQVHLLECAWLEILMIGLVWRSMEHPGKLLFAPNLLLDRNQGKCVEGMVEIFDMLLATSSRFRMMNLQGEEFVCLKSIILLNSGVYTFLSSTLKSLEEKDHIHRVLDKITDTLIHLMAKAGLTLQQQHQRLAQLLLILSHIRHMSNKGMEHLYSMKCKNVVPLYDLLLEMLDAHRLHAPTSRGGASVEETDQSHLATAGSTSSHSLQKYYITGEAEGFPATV
Sequence of Aryl hydrocarbon receptor (Homo sapiens) (P35869 whole entry, looked up): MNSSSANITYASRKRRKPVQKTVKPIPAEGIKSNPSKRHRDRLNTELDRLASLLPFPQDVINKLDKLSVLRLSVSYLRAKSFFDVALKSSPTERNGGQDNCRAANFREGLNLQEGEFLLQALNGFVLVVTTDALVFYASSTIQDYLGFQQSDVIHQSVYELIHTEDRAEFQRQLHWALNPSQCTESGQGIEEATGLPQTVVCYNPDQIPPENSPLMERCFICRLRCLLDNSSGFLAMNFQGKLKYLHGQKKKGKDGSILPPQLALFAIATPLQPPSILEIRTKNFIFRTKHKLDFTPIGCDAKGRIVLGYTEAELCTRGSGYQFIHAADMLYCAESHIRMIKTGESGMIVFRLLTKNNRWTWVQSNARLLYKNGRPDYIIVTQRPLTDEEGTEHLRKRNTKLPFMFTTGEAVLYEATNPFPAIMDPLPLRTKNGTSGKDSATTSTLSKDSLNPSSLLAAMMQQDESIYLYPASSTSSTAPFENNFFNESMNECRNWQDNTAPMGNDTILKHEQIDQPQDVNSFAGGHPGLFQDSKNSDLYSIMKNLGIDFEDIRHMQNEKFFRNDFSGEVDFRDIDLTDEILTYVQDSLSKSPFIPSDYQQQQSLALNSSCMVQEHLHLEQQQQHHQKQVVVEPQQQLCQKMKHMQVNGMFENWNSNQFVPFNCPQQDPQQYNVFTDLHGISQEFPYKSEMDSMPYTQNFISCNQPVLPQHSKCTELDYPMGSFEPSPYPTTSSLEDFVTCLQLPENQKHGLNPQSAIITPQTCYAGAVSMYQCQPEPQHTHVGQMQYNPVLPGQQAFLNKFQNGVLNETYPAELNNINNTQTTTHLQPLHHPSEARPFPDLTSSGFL

SMILES | Potency [1] | Potency [2] | outcome [3] | Potency [4] | Potency [5] | Potency [6] | Potency [7] | Potency [8] | Potency [9] | Potency [10] | Potency [11] | Potency [12] | Potency [13] | Potency [14] | Potency [15] | Potency [16] | Potency [17] | Potency [18] | Potency [19] | Potency [20]
CC1CC(O)CC(C)(C)C1 (stereo not drawn) | inactive | inactive | inactive | inactive | inactive | inactive | inactive | inactive | inactive | inactive | inactive | inactive | inactive | – | – | – | – | – | – | –
CCCCC(CC)CNCC(CC)CCCC (stereo not drawn) | inactive | inactive | inactive | inactive | inactive | – | – | – | inactive | – | – | inactive | inactive | inactive | inactive | inactive | – | – | – | –
CN(C)C(=O)Nc1ccc(Oc2ccc(Cl)cc2)cc1 | inactive | 54.5 µM (active) | inactive | inactive | – | – | inactive | inactive | inactive | inactive | – | – | inactive | inactive | 19.3 µM (active) | inactive | – | – | – | –
C[N+]1(C)CCC(=C(c2ccccc2)c2ccccc2)CC1 | inactive | inactive | inactive | inactive | inactive | inactive | inactive | inactive | inactive | – | – | inactive | inactive | inactive | – | – | – | – | – | –
c1cnc2c(n1)CCCC2 | inactive | inactive | inactive | inactive | inactive | inactive | inactive | inactive | inactive | inactive | inactive | inactive | inactive | inactive | inactive | inactive | – | – | – | –
NCC1CCCC(CN)C1 (stereo not drawn) | inactive | inactive | inactive | inactive | inactive | inactive | inactive | inactive | inactive | inactive | – | inactive | inactive | inactive | inactive | inactive | – | – | – | –
Cc1ccccc1N1C(=O)c2cc(S(N)(=O)=O)c(Cl)cc2NC1C (stereo not drawn) | inactive | inactive | inactive | inactive | inactive | inactive | inactive | inactive | inactive | inactive | – | inactive | – | inactive | inactive | inactive | – | – | – | –
COC(=O)Nc1nc2ccc(C(=O)c3cccs3)cc2[nH]1 | 0.266 µM (active) | 0.237 µM (active) | inactive | – | inactive | inactive | inactive | 3.76 µM (active) | inactive | – | – | – | inactive | inactive | 0.75 µM (active) | – | – | – | – | –
CO[C@H]1O[C@H](CO)[C@@H](O)[C@H](O)[C@H]1O | inactive | inactive | inactive | inactive | inactive | inactive | inactive | inactive | inactive | inactive | inactive | inactive | – | inactive | inactive | inactive | – | – | – | –
CCOC(=O)[C@@H](C)Oc1ccc(Oc2nc3ccc(Cl)cc3o2)cc1 | inactive | inactive | inactive | inactive | inactive | inactive | inactive | inactive | inactive | inactive | – | inactive | inactive | inactive | – | inactive | – | – | – | –
C/C=C(\C)C(=O)OCCC(C)CCC=C(C)C (stereo not drawn) | inactive | inactive | inactive | inactive | inactive | – | inactive | – | inactive | – | – | inactive | inactive | inactive | inactive | inactive | – | – | – | –
CC1=CC(=O)CC(C)(C)C1(O)/C=C/C(C)=C\C(=O)O (stereo not drawn) | inactive | inactive | inactive | inactive | inactive | inactive | inactive | inactive | inactive | inactive | inactive | inactive | – | inactive | inactive | inactive | – | – | – | –
O=C(C(=O)c1ccccc1)c1ccccc1 | inactive | inactive | inactive | inactive | inactive | – | – | – | inactive | – | – | – | inactive | inactive | – | inactive | – | – | – | –
Cc1ccc(Nc2nccc(N(C)c3ccc4c(C)n(C)nc4c3)n2)cc1S(N)(=O)=O | inactive | 6.68 µM (active) | inactive | – | – | – | – | – | 23.7 µM (active) | – | 26.6 µM (active) | inactive | inactive | – | – | inactive | inactive | – | – | –
CCCCC(CC)C(=O)OCCOCCOCCOCCOC(=O)C(CC)CCCC (stereo not drawn) | inactive | – | inactive | inactive | inactive | – | – | inactive | inactive | inactive | – | – | inactive | inactive | inactive | inactive | inactive | inactive | inactive | inactive
